Source: the supplement of paper PMC11732987, “Enantioselective OTUD7B fragment discovery through chemoproteomics screening and high-throughput optimisation” (Communications Chemistry, 2025)

Assays:
Test in all cases: log2 ratio of Biotin-Ahx-Ub-VS probe labelling (fragment/DMSO); higher = less target engagement (more negative = stronger competition), active = hit call of the paper (q ≤ 0.05, log2 ratio ≤ -1)
Details in all cases: compound concentration: 200 uM; treatment time: 3 h
USP34 = USP34 (UniProt Q70CQ2)
Chain of USP34 (Q70CQ2 whole entry, the tested form may be a part): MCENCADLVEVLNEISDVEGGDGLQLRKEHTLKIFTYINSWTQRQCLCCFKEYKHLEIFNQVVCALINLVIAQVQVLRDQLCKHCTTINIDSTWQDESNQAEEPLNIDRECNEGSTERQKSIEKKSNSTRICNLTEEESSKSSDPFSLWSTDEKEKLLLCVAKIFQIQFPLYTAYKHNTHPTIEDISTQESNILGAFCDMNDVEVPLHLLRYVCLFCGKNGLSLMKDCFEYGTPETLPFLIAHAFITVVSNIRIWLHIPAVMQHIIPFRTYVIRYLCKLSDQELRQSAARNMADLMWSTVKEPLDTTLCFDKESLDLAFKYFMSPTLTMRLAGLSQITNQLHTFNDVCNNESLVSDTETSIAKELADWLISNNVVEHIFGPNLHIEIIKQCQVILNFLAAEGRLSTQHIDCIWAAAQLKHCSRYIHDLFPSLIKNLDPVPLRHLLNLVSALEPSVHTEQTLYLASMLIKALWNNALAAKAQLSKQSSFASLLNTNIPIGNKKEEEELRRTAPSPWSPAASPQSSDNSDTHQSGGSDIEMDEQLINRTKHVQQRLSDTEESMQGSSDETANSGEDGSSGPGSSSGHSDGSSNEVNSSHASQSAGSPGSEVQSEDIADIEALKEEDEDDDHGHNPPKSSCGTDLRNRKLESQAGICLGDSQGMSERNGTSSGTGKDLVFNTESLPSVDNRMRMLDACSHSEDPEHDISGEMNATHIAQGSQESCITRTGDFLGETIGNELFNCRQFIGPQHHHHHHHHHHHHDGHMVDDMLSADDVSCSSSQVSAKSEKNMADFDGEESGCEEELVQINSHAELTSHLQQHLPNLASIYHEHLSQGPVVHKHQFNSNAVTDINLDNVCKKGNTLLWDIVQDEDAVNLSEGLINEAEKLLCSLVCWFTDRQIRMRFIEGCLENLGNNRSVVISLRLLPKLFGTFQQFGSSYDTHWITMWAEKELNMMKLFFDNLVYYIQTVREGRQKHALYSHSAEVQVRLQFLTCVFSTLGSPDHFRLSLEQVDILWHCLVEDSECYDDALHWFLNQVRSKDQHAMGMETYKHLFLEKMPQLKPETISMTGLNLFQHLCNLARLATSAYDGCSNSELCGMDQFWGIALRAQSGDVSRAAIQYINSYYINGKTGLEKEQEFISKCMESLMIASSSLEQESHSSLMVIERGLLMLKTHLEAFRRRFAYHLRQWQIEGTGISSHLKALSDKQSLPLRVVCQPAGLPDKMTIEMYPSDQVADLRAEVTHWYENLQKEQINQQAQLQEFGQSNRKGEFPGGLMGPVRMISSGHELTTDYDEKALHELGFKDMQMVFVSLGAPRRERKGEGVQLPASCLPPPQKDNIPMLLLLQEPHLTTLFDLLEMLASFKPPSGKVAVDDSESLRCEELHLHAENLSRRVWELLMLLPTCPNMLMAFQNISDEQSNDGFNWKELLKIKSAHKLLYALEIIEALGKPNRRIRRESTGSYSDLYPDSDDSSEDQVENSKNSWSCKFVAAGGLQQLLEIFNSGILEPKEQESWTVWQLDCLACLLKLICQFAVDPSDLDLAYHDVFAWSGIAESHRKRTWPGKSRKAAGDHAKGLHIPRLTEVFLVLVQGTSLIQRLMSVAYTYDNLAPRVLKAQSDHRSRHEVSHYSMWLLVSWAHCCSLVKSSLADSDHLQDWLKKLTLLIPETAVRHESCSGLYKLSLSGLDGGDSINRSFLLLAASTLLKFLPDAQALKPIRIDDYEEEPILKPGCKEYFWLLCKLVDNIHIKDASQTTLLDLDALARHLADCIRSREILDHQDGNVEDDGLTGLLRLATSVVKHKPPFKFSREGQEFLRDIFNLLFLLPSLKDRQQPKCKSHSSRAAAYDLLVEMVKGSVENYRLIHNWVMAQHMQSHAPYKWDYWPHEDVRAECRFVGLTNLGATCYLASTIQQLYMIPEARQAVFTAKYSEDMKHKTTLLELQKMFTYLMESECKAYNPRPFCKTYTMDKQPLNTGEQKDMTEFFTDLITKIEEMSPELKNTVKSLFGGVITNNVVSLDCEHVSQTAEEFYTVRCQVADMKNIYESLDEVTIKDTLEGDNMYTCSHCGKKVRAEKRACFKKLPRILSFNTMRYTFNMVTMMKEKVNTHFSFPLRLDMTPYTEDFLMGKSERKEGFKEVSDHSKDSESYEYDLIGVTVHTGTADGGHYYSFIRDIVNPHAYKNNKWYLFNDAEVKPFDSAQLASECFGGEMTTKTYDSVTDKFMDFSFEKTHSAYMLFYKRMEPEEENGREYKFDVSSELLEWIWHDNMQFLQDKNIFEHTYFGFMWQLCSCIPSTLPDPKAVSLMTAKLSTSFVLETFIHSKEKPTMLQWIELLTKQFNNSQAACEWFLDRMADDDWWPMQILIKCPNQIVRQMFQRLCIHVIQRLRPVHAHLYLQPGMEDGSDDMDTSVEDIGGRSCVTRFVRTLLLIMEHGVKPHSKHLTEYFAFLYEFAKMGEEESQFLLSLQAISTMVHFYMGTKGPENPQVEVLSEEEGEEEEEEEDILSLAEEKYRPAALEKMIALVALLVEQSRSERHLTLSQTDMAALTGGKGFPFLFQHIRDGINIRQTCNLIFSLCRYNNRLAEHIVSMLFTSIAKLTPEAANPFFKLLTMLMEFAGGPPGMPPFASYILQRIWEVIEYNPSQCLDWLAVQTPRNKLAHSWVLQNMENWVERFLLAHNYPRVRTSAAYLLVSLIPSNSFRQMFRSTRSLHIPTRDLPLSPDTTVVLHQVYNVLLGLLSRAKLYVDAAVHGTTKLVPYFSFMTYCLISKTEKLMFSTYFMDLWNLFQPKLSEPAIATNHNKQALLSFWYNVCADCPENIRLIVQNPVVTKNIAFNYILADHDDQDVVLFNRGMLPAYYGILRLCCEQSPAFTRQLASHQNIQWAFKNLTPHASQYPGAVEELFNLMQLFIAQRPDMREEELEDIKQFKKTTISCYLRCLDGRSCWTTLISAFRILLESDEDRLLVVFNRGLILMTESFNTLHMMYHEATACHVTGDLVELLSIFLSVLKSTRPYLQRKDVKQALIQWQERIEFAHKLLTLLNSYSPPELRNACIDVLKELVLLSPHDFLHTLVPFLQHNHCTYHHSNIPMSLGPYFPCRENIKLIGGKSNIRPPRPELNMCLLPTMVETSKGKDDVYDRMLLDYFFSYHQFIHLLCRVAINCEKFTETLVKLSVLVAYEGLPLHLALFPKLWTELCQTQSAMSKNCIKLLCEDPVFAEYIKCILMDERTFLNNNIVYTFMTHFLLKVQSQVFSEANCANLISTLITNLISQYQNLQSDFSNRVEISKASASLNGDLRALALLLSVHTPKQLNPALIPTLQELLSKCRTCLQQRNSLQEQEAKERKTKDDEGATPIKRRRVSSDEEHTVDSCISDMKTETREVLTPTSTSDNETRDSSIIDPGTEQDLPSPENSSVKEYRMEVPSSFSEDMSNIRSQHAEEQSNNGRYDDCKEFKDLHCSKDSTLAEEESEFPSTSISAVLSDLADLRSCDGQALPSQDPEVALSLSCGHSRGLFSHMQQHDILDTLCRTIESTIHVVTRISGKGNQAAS
How it was run: (§1)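 Triplicate samples of HEK293T lysate, 495 µg each, received fragment at 200 µM or vehicle for 3 h, followed by Biotin-Ahx-Ub-VS (0.5 µM final) for 1 h. After NeutrAvidin enrichment of labelled DUBs and LysC/trypsin digestion, peptides were run by diaPASEF LC-MS/MS. The values are average log2 fragment/vehicle ratios from global-median-normalised Spectronaut label-free quantities, tested by unpaired t-test on proteins having ≥2 unique peptides.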

USP36 = target: T1, USP36 (UniProt Q9P275)
T1 sequence (whole entry): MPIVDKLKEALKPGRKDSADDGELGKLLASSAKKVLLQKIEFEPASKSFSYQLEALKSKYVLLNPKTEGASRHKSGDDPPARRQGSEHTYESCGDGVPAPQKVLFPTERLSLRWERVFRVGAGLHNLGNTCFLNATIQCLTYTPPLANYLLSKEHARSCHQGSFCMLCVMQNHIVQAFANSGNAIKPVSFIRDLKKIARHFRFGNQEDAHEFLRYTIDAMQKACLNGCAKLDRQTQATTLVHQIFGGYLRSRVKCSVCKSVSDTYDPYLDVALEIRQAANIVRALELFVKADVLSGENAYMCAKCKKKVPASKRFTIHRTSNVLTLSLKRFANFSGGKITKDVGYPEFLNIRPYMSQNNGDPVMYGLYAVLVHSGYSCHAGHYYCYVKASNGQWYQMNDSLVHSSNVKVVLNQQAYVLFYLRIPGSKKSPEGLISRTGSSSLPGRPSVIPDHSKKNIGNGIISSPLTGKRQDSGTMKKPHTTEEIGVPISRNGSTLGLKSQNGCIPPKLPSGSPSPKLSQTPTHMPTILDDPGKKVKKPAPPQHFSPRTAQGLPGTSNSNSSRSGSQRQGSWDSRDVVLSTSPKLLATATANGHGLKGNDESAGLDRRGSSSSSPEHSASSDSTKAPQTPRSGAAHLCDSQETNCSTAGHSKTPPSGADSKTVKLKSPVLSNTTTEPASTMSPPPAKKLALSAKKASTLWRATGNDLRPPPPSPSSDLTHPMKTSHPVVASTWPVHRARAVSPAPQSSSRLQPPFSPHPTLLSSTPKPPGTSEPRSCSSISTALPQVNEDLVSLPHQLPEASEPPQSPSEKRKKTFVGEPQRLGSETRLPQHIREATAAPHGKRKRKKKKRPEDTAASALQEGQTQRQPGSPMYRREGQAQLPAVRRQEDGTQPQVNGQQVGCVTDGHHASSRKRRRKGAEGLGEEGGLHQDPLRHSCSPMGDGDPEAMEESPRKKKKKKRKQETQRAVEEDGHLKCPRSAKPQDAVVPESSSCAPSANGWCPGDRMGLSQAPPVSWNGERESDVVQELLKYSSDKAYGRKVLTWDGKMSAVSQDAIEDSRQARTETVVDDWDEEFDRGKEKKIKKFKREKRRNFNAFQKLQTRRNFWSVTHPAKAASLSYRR
How it was run: as §1

USP38 = target: T2, USP38 (UniProt Q8NB14)
T2 sequence (whole entry): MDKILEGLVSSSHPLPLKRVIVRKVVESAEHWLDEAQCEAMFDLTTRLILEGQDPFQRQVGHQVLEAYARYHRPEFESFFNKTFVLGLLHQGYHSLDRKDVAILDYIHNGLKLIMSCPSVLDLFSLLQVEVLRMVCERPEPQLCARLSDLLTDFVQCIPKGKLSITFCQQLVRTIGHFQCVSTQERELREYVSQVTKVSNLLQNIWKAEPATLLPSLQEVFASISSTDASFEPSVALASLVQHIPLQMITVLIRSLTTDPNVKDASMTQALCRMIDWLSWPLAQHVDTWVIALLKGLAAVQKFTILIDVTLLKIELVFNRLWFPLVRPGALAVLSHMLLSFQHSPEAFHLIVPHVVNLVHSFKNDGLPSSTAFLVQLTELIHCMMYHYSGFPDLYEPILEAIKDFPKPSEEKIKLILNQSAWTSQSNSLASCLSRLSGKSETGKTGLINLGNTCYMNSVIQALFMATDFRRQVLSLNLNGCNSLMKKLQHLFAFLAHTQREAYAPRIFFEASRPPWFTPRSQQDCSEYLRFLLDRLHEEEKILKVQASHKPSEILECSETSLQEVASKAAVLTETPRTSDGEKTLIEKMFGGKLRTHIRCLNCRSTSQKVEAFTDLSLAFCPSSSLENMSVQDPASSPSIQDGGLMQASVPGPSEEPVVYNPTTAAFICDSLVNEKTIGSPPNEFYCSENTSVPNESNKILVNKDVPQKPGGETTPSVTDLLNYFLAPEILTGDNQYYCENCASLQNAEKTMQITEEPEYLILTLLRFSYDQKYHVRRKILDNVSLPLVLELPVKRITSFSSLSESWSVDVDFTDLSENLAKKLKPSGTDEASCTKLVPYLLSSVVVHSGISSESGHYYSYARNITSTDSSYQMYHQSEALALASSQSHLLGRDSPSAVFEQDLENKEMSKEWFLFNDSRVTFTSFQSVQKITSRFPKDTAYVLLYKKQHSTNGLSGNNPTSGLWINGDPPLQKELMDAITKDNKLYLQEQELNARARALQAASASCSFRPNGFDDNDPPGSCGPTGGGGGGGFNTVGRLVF
How it was run: as §1

USP39 = target: T3, USP39 (UniProt Q53GS9)
T3 sequence (whole entry): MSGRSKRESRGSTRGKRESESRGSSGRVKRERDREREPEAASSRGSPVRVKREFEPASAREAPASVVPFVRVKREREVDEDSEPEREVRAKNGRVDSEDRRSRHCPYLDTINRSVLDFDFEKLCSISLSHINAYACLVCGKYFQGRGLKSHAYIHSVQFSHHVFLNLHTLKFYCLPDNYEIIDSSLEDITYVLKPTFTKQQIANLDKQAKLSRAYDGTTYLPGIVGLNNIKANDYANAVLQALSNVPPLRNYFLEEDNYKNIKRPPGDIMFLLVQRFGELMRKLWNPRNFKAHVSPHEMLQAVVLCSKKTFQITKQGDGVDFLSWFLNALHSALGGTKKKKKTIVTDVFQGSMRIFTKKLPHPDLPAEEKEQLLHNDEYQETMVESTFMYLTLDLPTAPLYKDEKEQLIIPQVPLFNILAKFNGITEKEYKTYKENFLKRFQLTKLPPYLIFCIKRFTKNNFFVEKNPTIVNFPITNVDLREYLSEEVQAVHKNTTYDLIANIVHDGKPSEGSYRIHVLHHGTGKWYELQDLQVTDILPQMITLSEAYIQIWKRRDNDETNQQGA
How it was run: as §1

USP4 = target: T4, USP4 (UniProt Q13107)
T4 sequence (whole entry): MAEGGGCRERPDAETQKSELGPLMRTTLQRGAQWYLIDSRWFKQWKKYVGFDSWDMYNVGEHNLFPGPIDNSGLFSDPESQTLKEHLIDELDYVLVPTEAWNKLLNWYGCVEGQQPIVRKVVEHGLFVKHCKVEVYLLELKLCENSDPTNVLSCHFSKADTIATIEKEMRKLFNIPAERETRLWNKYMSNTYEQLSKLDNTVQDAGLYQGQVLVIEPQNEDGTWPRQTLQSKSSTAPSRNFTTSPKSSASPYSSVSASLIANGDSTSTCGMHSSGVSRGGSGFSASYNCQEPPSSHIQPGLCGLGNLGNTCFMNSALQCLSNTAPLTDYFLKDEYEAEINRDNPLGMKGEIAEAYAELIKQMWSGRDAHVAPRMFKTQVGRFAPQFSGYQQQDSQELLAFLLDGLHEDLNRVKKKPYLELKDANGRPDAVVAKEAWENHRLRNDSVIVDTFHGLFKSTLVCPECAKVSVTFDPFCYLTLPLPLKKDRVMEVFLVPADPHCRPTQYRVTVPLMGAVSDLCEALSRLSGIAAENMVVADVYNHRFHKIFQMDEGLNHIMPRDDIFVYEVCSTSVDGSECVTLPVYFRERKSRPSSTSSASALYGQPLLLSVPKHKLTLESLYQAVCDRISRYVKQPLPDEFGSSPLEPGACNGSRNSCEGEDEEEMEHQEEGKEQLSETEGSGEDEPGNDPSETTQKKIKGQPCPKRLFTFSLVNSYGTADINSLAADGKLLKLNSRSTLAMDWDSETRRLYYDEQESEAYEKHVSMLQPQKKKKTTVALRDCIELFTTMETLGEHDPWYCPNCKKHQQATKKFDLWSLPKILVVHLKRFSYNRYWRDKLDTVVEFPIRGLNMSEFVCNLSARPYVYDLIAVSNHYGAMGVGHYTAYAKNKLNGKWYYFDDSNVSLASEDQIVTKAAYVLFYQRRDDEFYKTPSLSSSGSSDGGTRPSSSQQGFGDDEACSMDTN
How it was run: as §1

Measured: log2 ratio of Biotin-Ahx-Ub-VS probe labelling

O=C(CCl)Nc1ccc(F)cc1F
inactive: USP34 -0.242 | USP36 -0.306 | USP38 0.102 | USP39 0.37 | USP4 -0.0254
